# According to paper PMC7862700, “An all-to-all approach to the identification of sequence-specific readers for epigenetic DNA modifications on cytosine”:
# How the values were obtained:
# Assay in all cases: DAPPL (digital affinity profiling via proximity ligation, sequencing); 10 mM Tris-HCl pH 7.5, 50 mM NaCl, 1 mM DTT, 4% glycerol, room temperature, 30 min; GST-TFs on glutathione beads, 16-mer random dsDNA library, 0.1% formaldehyde crosslink after washing; high values mean tight binding
# Conditions in all cases: protein: recombinant; tags: N-terminal GST; dsDNA, one strand shown
# [1] = target: T1, FLI1 (Homo sapiens, UniProt Q01543 1-452)
# T1 sequence: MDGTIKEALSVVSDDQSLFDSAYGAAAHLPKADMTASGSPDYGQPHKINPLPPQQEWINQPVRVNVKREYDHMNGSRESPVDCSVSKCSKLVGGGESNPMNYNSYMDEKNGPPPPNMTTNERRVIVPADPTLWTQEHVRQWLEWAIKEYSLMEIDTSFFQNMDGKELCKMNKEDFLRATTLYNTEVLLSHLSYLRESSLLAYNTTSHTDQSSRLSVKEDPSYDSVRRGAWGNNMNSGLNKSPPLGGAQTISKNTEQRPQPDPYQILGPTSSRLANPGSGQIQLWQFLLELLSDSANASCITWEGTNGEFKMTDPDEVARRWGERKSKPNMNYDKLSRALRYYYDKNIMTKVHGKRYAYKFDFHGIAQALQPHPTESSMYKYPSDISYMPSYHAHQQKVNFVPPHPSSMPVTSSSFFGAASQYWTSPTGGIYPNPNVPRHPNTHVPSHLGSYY
# In short: (§1)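 Human transcription factors carrying a GST fusion were produced in yeast, bound to glutathione beads, tagged with DNA barcodes and pooled together with a tag-only sample. Each pool was held with 200 nmole of a random double-stranded 16-mer DNA library in Tris/NaCl/DTT/glycerol buffer for 30 min at room temperature, then washed, crosslinked in 0.1% formaldehyde, proximity-ligated with BsaI/T4 ligase (1 h, 37 °C), PCR-amplified and sequenced on an Illumina NextSeq500. Binding signal is the read frequency of each hexamer for a given factor divided by its frequency in the tag-only sample.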
# [2] = target: SPIB (Homo sapiens, UniProt Q01892 1-262)
# SPIB, sequence (Q01892 whole entry): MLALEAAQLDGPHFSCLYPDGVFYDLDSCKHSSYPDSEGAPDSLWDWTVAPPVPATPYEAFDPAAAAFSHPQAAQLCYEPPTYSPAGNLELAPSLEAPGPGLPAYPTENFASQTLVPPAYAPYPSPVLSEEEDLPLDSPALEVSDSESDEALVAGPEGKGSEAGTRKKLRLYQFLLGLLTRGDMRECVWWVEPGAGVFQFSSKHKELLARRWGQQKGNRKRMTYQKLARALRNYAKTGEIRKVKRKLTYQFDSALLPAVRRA
# In short: as §1
# [3] = target: T2, ELK3 (Homo sapiens, UniProt P41970 1-407)
# T2 sequence: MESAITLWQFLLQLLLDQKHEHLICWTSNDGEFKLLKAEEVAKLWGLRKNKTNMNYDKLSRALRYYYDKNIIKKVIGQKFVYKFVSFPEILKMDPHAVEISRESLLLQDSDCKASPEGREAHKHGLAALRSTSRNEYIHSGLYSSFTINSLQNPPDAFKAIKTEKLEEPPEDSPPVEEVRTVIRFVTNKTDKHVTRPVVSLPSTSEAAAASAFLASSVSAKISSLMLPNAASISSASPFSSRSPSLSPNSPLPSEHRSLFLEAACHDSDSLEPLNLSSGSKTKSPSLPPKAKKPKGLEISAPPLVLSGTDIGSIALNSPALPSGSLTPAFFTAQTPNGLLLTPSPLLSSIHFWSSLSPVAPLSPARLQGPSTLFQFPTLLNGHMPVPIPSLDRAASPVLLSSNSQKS
# In short: as §1
# [4] = target: ELF4 (Homo sapiens, UniProt Q99607 1-663)
# ELF4, sequence (Q99607 whole entry): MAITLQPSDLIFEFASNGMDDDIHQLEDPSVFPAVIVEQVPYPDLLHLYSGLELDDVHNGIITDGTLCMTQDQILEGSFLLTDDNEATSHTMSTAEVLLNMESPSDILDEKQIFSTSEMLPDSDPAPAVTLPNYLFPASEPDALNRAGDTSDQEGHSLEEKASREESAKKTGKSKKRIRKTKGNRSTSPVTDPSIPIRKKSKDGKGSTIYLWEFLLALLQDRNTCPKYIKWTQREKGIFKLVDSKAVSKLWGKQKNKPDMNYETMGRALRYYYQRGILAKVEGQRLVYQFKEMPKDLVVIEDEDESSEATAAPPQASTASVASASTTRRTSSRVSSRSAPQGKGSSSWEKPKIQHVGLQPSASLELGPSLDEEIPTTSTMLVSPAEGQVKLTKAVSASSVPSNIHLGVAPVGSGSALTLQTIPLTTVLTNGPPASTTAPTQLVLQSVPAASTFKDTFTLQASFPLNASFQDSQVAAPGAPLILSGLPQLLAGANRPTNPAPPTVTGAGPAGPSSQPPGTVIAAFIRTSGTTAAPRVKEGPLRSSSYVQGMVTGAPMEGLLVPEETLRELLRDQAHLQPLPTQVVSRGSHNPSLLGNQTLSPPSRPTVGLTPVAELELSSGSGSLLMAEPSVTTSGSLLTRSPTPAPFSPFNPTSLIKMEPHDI
# In short: as §1
# [5] = target: T3, ELK4 (Homo sapiens, UniProt P28324-2 1-405)
# T3 sequence: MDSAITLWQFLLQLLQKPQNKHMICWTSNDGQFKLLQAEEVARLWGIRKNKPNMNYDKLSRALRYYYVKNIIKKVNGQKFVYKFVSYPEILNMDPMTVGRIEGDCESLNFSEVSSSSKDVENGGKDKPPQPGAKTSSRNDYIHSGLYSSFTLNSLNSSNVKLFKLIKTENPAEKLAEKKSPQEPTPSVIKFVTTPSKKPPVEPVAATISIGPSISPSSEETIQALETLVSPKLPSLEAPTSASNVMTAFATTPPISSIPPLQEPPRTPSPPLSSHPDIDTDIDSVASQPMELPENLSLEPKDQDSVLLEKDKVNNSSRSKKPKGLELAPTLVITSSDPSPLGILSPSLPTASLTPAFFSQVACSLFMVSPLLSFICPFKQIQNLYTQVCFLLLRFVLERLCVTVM
# In short: as §1
# [6] = target: T4, ETV2 (Homo sapiens, UniProt O00321 1-342)
# T4 sequence: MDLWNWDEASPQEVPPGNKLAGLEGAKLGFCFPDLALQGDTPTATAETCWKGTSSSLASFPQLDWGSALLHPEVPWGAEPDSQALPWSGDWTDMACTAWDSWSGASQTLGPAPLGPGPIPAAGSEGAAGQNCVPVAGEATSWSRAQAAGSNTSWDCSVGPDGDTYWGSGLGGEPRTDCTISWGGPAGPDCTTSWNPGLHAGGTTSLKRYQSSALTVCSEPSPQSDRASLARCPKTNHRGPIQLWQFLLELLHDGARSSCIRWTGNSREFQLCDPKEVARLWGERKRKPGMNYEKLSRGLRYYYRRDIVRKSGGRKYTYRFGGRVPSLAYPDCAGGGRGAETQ
# In short: as §1
# [7] = target: CRX (Homo sapiens, UniProt O43186 1-299)
# CRX, sequence (O43186 whole entry): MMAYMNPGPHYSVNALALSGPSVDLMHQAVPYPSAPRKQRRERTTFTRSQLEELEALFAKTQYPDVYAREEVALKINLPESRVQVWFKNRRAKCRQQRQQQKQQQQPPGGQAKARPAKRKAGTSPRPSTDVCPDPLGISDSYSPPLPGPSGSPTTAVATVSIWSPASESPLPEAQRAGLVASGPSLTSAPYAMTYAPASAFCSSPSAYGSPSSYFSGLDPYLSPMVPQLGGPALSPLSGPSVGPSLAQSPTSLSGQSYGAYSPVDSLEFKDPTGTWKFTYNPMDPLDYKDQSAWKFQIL
# In short: as §1
# [8] = target: ETV1 (Homo sapiens, UniProt P50549 1-477)
# ETV1, sequence (P50549 whole entry): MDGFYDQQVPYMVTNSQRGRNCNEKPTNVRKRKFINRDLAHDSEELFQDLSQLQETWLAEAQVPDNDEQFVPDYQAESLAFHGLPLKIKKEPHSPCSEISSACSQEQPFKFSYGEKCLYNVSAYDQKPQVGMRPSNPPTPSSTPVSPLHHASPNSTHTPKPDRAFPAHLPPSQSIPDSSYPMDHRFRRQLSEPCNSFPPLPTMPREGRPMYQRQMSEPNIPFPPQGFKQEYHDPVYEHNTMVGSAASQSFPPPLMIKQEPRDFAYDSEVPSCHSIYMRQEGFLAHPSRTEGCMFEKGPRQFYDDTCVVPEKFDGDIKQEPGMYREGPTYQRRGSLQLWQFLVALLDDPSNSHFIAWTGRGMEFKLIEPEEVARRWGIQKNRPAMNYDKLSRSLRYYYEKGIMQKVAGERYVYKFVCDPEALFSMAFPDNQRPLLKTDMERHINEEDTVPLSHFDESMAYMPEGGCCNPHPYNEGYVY
# In short: as §1
# [9] = target: T5, ETV3L (Homo sapiens, UniProt Q6ZN32 1-361)
# T5 sequence: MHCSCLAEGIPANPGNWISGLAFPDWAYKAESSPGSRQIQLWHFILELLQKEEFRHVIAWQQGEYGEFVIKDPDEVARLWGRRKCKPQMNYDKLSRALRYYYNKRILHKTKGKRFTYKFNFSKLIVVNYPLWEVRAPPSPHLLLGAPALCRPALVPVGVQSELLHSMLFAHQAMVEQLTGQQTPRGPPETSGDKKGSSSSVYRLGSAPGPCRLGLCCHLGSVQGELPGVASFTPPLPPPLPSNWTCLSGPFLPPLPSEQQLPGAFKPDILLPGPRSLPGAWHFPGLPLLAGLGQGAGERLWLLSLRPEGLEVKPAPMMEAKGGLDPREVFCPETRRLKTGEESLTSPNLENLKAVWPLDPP
# In short: as §1
# [10] = target: T6, ETV3 (Homo sapiens, UniProt P41162-2 1-143)
# T6 sequence: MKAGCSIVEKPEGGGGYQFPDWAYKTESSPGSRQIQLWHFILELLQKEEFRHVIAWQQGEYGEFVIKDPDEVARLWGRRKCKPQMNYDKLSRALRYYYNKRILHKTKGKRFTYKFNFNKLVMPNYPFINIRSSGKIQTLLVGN
# In short: as §1
sequence,measurement,setting,value
CAAGCT,binding signal,[1],"1.05 fold enrichment (6-mer frequency, TF over GST control)"
same,binding signal,[2],"1.04 fold enrichment (6-mer frequency, TF over GST control)"
same,binding signal,[3],"1.03 fold enrichment (6-mer frequency, TF over GST control)"
same,binding signal,[4],"1.02 fold enrichment (6-mer frequency, TF over GST control)"
same,binding signal,[5],"1.13 fold enrichment (6-mer frequency, TF over GST control)"
same,binding signal,[6],"1.02 fold enrichment (6-mer frequency, TF over GST control)"
same,binding signal,[7],"1.1 fold enrichment (6-mer frequency, TF over GST control)"
same,binding signal,[8],"1.04 fold enrichment (6-mer frequency, TF over GST control)"
same,binding signal,[9],"1.05 fold enrichment (6-mer frequency, TF over GST control)"
same,binding signal,[10],"1.02 fold enrichment (6-mer frequency, TF over GST control)"
